Experimental data taken from PubChem BioAssay (NCI).
About 79,000 compounds went through this panel and 15% of them were active in at least one assay; those are over-represented in the sample as a whole. The source made the active and inactive calls. No stated cut-off is given here; in the data, active means growth inhibition above about 70%; inactive means the rest.

What was measured:
[1] = NCI Yeast Anticancer Drug Screen. Data for the rad50 strain (AID 155);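 further: 0% = growth of vehicle-only cultures of the same strain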; conditions: S. cerevisiae rad50 strain growth inhibition, stronger effect = higher value
How it was run: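 A DNA repair-deficient yeast mutant serves as the test organism; compound-induced growth inhibition is calculated against vehicle-treated cells.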

[2] = NCI Yeast Anticancer Drug Screen. Data for the mec2-1 strain (AID 157); conditions: S. cerevisiae mec2-1 strain, stronger effect = higher value
How it was run: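 Compounds were applied to mec2-1 yeast cells. Their growth was then compared with that of vehicle-treated cultures to give growth inhibition.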

[3] = NCI Yeast Anticancer Drug Screen. Data for the sgs1 mgt1 strain (AID 161);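 further: 0% = growth of cultures given vehicle only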; conditions: S. cerevisiae sgs1 mgt1 strain, stronger effect = higher value
How it was run: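 Growth of a repair-deficient yeast mutant was monitored after compound treatment and expressed as inhibition relative to vehicle-treated cultures.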

[4] = NCI Yeast Anticancer Drug Screen. Data for the cln2 rad14 strain (AID 165);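 further: 0% = growth equal to vehicle treated cultures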; conditions: S. cerevisiae cln2 rad14 strain, stronger effect = higher value
How it was run: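 Strain: cln2 rad14 yeast, altered in cell cycle control and DNA damage repair. Read-out: growth inhibition vs vehicle.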

[5] = NCI Yeast Anticancer Drug Screen. Data for the bub3 strain (AID 167); conditions: S. cerevisiae bub3 mutant strain, stronger effect = higher value
How it was run: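 Inhibition values come from growth of compound-treated mutant yeast normalised to vehicle-treated controls.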

[6] = NCI Yeast Anticancer Drug Screen. Data for the mlh1 rad18 strain (AID 175); conditions: S. cerevisiae mlh1 rad18 strain growth inhibition, stronger effect = higher value
How it was run: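 A repair-deficient yeast strain is exposed to test compound, and growth is scored relative to vehicle-treated controls.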

[7] = at 5.0 µM (retest, dose inferred, filed as 0.5)
[8] = at 50.0 µM (retest, dose inferred, filed as 5.0)

Measured: growth inhibition

Nc1nc(-c2ccc(Cl)cc2)c(N=Nc2ccc(Br)cc2)s1
inactive: [1]; [7] 1% | [2]; [7] -20% | [3]; [7] 3% | [4]; [7] -11% | [5]; [7] -17% | [6]; [7] 11%
active: [1]; [8] 93% | [1]; at 50.0 µM 97.5% | [2]; [8] 96% | [2]; at 50.0 µM 98% | [3]; [8] 94% | [3]; at 50.0 µM 98.3% | [4]; [8] 89% | [4]; at 50.0 µM 95.4% | [5]; [8] 91% | [5]; at 50.0 µM 96.5% | [6]; [8] 97% | [6]; at 50.0 µM 98.5%

O=C(/C=C/c1cccc([N+](=O)[O-])c1)CCl
inactive: [1]; [7] 1% | [2]; [7] -20% | [3]; [7] 13% | [4]; [7] -22% | [5]; [7] 14% | [6]; [7] -32%
active: [1]; [8] 98% | [1]; at 50.0 µM 99.3% | [2]; [8] 99% | [2]; at 50.0 µM 99.6% | [3]; [8] 99% | [3]; at 50.0 µM 99.2% | [4]; [8] 98% | [4]; at 50.0 µM 98.9% | [5]; [8] 98% | [5]; at 50.0 µM 99.5% | [6]; [8] 98% | [6]; at 50.0 µM 99.3%

OC(Cc1cccnc1)(c1ccccc1)c1ccc(Cl)cc1 (stereo not drawn)
active: [1]; at 50.0 µM 97.5% | [2]; [8] 80% | [2]; at 50.0 µM 98% | [3]; [8] 79% | [3]; at 50.0 µM 97.3% | [4]; at 50.0 µM 94.2% | [5]; [8] 77% | [5]; at 50.0 µM 97.2% | [6]; [8] 71% | [6]; at 50.0 µM 98%
inactive: [1]; [7] -7% | [1]; [8] 69% | [2]; [7] -3% | [3]; [7] 6% | [4]; [7] -1% | [4]; [8] 64% | [5]; [7] -3% | [6]; [7] -5%

O=C(Nc1ccccc1)OCCN=c1c2ccccc2ccc2ccccc12
inactive: [1]; [7] 6% | [2]; [7] -1% | [3]; [7] 7% | [3]; [8] 48% | [4]; [7] -15% | [4]; [8] 68% | [5]; [7] 5% | [6]; [7] 5%
active: [1]; [8] 84% | [1]; at 50.0 µM 84% | [2]; [8] 71% | [2]; at 50.0 µM 90.5% | [3]; at 50.0 µM 88.2% | [4]; at 50.0 µM 82.7% | [5]; [8] 78% | [5]; at 50.0 µM 90% | [6]; [8] 92% | [6]; at 50.0 µM 87.2%

Oc1ccccc1C1N(Cc2ccc(Cl)cc2)CCN1Cc1ccc(Cl)cc1
inactive: [1]; [7] 7% | [1]; [8] 57% | [1]; at 50.0 µM 18.2% | [2]; [7] 7% | [2]; [8] 58% | [2]; at 50.0 µM 17.6% | [3]; [7] 20% | [3]; at 50.0 µM 46.5% | [4]; [7] 14% | [4]; [8] 58% | [4]; at 50.0 µM 62.6% | [5]; [7] 22% | [5]; at 50.0 µM 16.4% | [6]; [7] 22% | [6]; at 50.0 µM 18.4%
active: [3]; [8] 93% | [5]; [8] 81% | [6]; [8] 70%

CS(C)=O.[Cl-].[Cl-].[NH-]CC(O)CN(Cc1ccccc1)CC(O)CN.[Pt] (stereo not drawn)
inactive: [1]; [7] -15% | [1]; [8] 4% | [1]; at 50.0 µM 31.9% | [2]; [7] 18% | [2]; [8] 20% | [2]; at 50.0 µM 1% | [3]; [7] 2% | [3]; [8] 18% | [3]; at 50.0 µM 17.7% | [4]; [7] 39% | [4]; [8] 14% | [4]; at 50.0 µM -6.25% | [5]; [7] -19% | [5]; [8] -11% | [5]; at 50.0 µM -5.7% | [6]; [7] -13% | [6]; [8] -4% | [6]; at 50.0 µM 7.75%
